From PubChem BioAssay
Activity calls are given as the source filed them.

Tests used:
[1] = molecular target: Albumin (Bos taurus) (UniProt P02769); test: compounds binding labelled BSA control protein – biochemical, small-molecule microarray, Alexa647 label, 635/667 nm fluorescence, artefact control for SMM control protein annotation, profiling panel (AID 1118); conditions: BSA-A647 binding, fluorescence 635 nm, higher = more signal;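 note: score merges 667 nm emission intensity and signal-to-noise per printed compound spot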
[2] = probe aXIP binding to arrayed compounds – biochemical, NeuroSMM set, 635/667 nm fluorescence, primary screen (AID 1119); conditions: small-molecule microarray, higher = more signal, called active from +8 up or from −8 down;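 note: probe is the protein aXip251-270 applied at 1 µg/mL to compound-printed slides; binding of probe to printed compounds measured as 667 nm fluorescence plus signal to noise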
[3] = probe aNOTCH3 binding on compound microarray – biochemical, small-molecule microarray, 635/667 nm fluorescence, primary screen (AID 1120); conditions: higher = more signal;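 note: probe is a biotin-tagged antibody raised against NOTCH3 rather than NOTCH3 protein; score merges spot fluorescence near 667 nm with spot signal to noise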
[4] = probe aNOTCH2 binding on compound microarray – biochemical, small-molecule microarray, 635/667 nm fluorescence, primary screen (AID 1121); conditions: higher = more signal;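 note: score merges feature fluorescence read at 667 nm with its signal to noise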
[5] = molecular target: Carbonic anhydrase 2 (Homo sapiens) (UniProt P00918); test: compounds binding carbonic anhydrase 2 – biochemical, small-molecule microarray, Alexa647-labelled CAII, profiling panel (AID 1122); conditions: CAII-A647 binding fluorescence, higher = more signal
[6] = COS7 lysate on small-molecule microarray, probe aHis, 635 nm (AID 1123); conditions: COS7 cell lysate, fluorescence, higher = more signal;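 note: z-score combines 667nm fluorescence intensity with signal-to-noise per printed compound spot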
[7] = probe aLAP1 signal on lysate-treated microarray – cell lysate, small-molecule microarray, COS7 lysate, primary screen (AID 1124); conditions: probe aLAP1, fluorescence, higher = more signal;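 note: lysate comes from COS7 cells expressing LAP1 and is applied at 0.3 µg/mL; score merges spot fluorescence near 667 nm with signal-to-noise over triplicate slides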
[8] = test system: Sam68 (KHDRBS1); test: compounds binding KHDRBS1 protein – biochemical, small-molecule microarray, 635 nm fluorescence, primary screen (AID 1125); conditions: higher = more signal;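 note: score merges 667 nm channel intensity with signal to noise over triplicate slides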
[9] = test system: Chordin-like protein 2 (CHRDL2); test: compounds binding chordin-like 2 – biochemical, small-molecule microarray, 635 nm fluorescence, primary screen (AID 1126); conditions: fluorescence 635 nm, higher = more signal;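 note: printed compound slides probed with Chrdl2 protein at 4 µg/mL for 1 h at 4 C; score merges 667 nm emission intensity with signal to noise over three replicate slides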
[10] = molecular target: Concanavalin-A (Canavalia ensiformis) (UniProt P02866); test: compounds binding concanavalin A lectin – biochemical, small-molecule microarray, Alexa647 label, 635 nm, artefact control for SMM control protein annotation, primary screen (AID 1127); conditions: ConA-A647 binding fluorescence, higher = more signal;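 note: z combines 667 nm emission intensity with signal-to-noise across three replicate slides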
[11] = compounds binding Alexa647 anti-His antibody – biochemical, small-molecule microarray, 635 nm fluorescence, artefact control for SMM control protein annotation, primary screen (AID 1128); conditions: higher = more signal;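 note: score merges feature fluorescence with signal-to-noise for each printed compound spot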
[12] = test system: Human papillomavirus type 1a E7 protein (residues 1-88); test: HPV1a E7 small-molecule binders, primary screen, biochemical, small-molecule microarray, residues 1-88, 635 nm (AID 1129); conditions: small-molecule microarray binding, fluorescence 635 nm; higher = more signal
[13] = molecular target: Focal adhesion kinase 1 (Homo sapiens) (UniProt Q05397); test: PTK2 protein binding on printed compound slides – biochemical, small-molecule microarray, 635/667 nm fluorescence, BSA, DTT, primary screen (AID 1130); conditions: 635 nm fluorescence, higher = more signal;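 note: composite of spot emission at 667 nm and signal to noise over triplicate slides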
[14] = test system: Fibrinogen (Alexa647-labelled); test: Alexa647-fibrinogen binding to printed small molecules – biochemical, small-molecule microarray, 635/667 nm fluorescence, artefact control for SMM control-protein annotation, profiling panel (AID 1131); conditions: fibrinogen-A647 binding fluorescence, higher = more signal;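 note: z-score merges 667 nm fluorescence with per-spot signal-to-noise over triplicate slides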
[15] = molecular target: Follistatin (Homo sapiens) (UniProt P19883); test: FST protein binding to printed compounds – biochemical, small-molecule microarray, 635/667 nm fluorescence, primary screen (AID 1132); conditions: 635 nm fluorescence, higher = more signal
[16] = molecular target: Fibroblast growth factor 2 (Homo sapiens) (UniProt P09038); test: basic fibroblast growth factor binding to printed compounds – biochemical, small-molecule microarray, 635/667 nm fluorescence, primary screen (AID 1133); conditions: FGF2, fluorescence 635/667, higher = more signal
[17] = JC-1 mitochondrial potential readout, lung cancer cells – cell-based, A549, JC-1 fluorescence, basal, 24 h, 100 nL, profiling panel (AID 1138); conditions: higher = more signal;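 note: A549 lung adenocarcinoma cells under basal conditions with no added stimulus; test concentration not given here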
[18] = test system: Lefty1; test: Lefty1 protein binding to printed compounds – biochemical, small-molecule microarray, 635/667 nm fluorescence, primary screen (AID 1139); conditions: fluorescence 635/667, higher = more signal
[19] = test system: wheat germ agglutinin (Triticum aestivum), Alexa647-labelled; test: Alexa647-WGA lectin binding to printed small molecules – biochemical, small-molecule microarray, 635/667 nm fluorescence, artefact control for SMM control-protein annotation, profiling panel (AID 1140); conditions: WGA-A647 binding, 635 nm fluorescence, higher = more signal;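 note: score merges 667 nm feature emission with signal to noise over triplicate slides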
[20] = molecular target: Luciferin 4-monooxygenase (Photinus pyralis) (UniProt P08659); test: inhibition of purified Photinus pyralis luciferase – biochemical, luminescence, purified enzyme, 2006 set, primary screen (AID 1141); conditions: purified firefly luciferase, SteadyGlo luminescence, 30 min; higher = more signal, called active from +8 up or from −8 down;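 note: cell-free assay with purified firefly luciferase at 100 ng per well in PBS; test concentration not given here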
Luciferin 4-monooxygenase (Photinus pyralis), sequence (P08659 whole entry, looked up): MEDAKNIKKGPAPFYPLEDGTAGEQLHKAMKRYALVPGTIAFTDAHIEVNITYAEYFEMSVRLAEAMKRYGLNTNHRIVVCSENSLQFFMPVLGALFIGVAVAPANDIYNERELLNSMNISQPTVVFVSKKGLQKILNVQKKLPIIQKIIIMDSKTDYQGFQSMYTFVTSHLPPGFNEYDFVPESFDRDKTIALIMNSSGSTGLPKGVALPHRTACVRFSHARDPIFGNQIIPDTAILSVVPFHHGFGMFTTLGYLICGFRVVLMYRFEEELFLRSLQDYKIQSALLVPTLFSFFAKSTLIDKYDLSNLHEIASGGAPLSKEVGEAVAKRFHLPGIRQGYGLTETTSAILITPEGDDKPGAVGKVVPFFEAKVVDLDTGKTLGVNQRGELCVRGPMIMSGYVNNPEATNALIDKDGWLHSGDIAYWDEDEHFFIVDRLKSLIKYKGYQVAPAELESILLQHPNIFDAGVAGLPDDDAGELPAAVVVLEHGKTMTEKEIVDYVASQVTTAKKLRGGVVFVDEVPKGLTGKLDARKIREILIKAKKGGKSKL

Focal adhesion kinase 1 (Homo sapiens), sequence (Q05397 whole entry, looked up): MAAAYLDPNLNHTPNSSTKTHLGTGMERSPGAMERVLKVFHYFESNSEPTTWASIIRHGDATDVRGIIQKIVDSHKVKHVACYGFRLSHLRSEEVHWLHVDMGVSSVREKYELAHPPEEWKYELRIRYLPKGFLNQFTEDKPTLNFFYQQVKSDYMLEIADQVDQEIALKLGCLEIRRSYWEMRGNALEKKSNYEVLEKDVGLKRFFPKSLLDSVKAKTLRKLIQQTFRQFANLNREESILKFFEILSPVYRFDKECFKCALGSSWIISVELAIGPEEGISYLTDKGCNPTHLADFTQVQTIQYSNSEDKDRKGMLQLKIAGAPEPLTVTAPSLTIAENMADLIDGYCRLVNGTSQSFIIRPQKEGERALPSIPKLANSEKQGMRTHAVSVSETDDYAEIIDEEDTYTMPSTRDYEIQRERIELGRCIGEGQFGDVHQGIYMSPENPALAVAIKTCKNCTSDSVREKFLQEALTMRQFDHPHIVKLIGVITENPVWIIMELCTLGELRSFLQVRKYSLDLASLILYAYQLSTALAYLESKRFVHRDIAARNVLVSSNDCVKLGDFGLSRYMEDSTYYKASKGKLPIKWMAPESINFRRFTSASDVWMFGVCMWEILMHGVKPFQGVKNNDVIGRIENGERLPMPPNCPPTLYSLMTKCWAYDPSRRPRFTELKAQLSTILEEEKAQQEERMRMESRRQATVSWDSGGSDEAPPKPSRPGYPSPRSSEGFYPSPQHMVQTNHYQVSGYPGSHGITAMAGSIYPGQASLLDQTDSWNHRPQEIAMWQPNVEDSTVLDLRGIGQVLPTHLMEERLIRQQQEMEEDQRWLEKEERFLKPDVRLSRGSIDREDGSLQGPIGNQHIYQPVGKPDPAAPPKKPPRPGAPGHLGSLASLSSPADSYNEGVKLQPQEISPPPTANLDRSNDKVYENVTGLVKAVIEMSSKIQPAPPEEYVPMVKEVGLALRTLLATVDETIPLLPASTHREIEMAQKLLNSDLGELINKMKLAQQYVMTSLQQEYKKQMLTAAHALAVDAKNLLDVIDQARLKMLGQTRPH
Follistatin (Homo sapiens), sequence (P19883 whole entry, looked up): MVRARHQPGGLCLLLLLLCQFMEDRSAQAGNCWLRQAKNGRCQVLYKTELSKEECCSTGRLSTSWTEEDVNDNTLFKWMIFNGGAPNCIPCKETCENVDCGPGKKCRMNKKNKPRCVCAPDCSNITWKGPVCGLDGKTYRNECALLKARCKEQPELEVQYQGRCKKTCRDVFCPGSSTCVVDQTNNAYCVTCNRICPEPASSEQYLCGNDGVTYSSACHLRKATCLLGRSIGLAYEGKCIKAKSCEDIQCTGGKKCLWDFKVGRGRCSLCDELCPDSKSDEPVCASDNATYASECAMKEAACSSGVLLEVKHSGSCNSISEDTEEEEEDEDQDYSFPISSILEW
Concanavalin-A (Canavalia ensiformis), sequence (P02866 whole entry, looked up): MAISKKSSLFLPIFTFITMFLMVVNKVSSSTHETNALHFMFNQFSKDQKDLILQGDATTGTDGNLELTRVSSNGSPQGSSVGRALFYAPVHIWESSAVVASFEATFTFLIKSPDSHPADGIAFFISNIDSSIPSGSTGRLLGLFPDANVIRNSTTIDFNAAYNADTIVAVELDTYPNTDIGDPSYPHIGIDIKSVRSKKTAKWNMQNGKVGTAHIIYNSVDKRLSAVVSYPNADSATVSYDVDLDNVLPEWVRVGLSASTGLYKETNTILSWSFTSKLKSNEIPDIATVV
Albumin (Bos taurus), sequence (P02769 whole entry, looked up): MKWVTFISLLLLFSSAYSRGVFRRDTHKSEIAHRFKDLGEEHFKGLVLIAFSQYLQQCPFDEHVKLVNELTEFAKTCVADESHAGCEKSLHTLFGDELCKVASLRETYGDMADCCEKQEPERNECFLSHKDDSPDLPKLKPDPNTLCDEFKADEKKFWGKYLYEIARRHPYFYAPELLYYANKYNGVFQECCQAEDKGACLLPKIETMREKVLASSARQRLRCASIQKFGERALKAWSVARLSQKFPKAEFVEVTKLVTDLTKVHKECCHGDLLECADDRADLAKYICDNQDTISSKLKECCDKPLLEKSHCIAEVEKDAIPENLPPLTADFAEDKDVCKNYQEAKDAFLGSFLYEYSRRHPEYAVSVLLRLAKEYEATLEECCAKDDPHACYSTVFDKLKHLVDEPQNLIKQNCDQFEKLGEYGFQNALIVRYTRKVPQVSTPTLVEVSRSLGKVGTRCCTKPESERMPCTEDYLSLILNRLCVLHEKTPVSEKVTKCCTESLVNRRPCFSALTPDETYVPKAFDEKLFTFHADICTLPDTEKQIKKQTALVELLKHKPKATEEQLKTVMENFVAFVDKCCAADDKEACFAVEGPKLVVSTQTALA
Fibroblast growth factor 2 (Homo sapiens), sequence (P09038 whole entry, looked up): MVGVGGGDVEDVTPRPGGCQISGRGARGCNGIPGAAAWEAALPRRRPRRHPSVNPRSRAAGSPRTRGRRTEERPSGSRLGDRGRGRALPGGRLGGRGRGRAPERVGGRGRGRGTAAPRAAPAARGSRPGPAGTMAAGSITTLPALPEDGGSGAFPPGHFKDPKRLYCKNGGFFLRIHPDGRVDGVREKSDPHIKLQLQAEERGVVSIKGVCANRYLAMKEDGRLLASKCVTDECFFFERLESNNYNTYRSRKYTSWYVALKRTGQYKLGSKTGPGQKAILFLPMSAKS

Row | Structure (SMILES) | composite z-score [1] | composite Z-score [2] | composite z-score [3] | composite z-score [4] | composite z-score [5] | composite z-score [6] | composite z-score [7] | composite z-score [8] | composite z-score [9] | composite z-score [10] | composite z-score [11] | composite z-score [12] | composite z-score [13] | composite z-score [14] | composite z-score [15] | composite z-score [16] | z-score [17] | composite z-score [18] | composite z-score [19] | z-score [20]
1 | C[C@@H]1CC[C@H]2C(=O)OC(Cc3ccccc3)CN2[C@H]1c1ccc(Br)cc1 (stereo not given in full) | 0.525 | -0.014 (inactive) | -0.0362 | -0.198 | 0.186 | 0.712 | 0.509 | 0.64 | 0.257 | 0.494 | 0.227 | 0.238 | -0.0103 | 0.853 | 0.329 | 0.867 | 1.57 | 0.789 | 0.339 | -0.679 (inactive)
2 | CC(=O)OC[C@H]1O[C@H](CC=NO[C@@H](C)c2cc(-c3c(C)cc(C)cc3C)no2)C=C[C@@H]1OC(C)=O | 0.211 | 0.209 (inactive) | -0.0984 | -0.0532 | -0.273 | -0.447 | 0.234 | -0.177 | 0.236 | 0.105 | 1.81 | -0.375 | -0.206 | 0.318 | 0.0047 | 0.323 | -0.921 | -0.0273 | 0.229 | 0.644 (inactive)
3 | CC(CCN1CCc2nc(-c3ccccc3)c(-c3ccccc3)cc2C1)=NO[C@H](C)c1cn([C@H](CO)Cc2ccccc2)nn1 | 0.901 | -0.248 (inactive) | -0.155 | -0.161 | 0.367 | 0.585 | 0.0245 | -0.29 | 0.26 | 0.158 | 0.955 | 0.137 | 0.0132 | 0.689 | 0.677 | 0.882 | 2.22 | 0.313 | 0.158 | -0.595 (inactive)
4 | CON(C)C(=O)c1nnc2c(n1)[nH]c1ccccc12 | 0.795 | 0.0617 (inactive) | -0.0765 | -0.167 | 0.464 | 0.128 | 1.02 | 0.129 | 0.493 | 0.293 | 0.459 | 0.607 | 0.137 | 0.471 | 0.545 | 0.635 | -0.448 | 0.596 | 0.816 | -2.33 (inactive)
5 | COC(=O)[C@H](C)NC(=O)CCC1CC(OC(=O)NCc2cccc3ccccc23)CC2(CCCC(COC(=O)NCc3ccccc3)O2)O1 (stereo not given in full) | -0.0725 | 0.142 (inactive) | 0.062 | -0.104 | 0.288 | 0.763 | -0.206 | 1.26 | 0.7 | 0.984 | 0.432 | 0.976 | 0.388 | 0.893 | 0.729 | 0.846 | -0.139 | 1.17 | 0.22 | 1.09 (inactive)
6 | CCOC(=O)[C@H](CC(C)C)NC(=O)CCC1CC(OC(=O)NCc2ccc3c(c2)OCO3)CC2(CCCC(COC(=O)NCCc3ccc(Cl)cc3)O2)O1 (stereo not given in full) | 0.619 | -0.232 (inactive) | 0.0116 | -0.159 | 0.232 | 0.817 | 0.127 | 1.11 | 0.359 | -0.0326 | 0.141 | 0.653 | 0.0146 | -0.092 | 0.62 | 0.671 | 0.387 | 1.14 | 0.669 | 0.621 (inactive)
7 | C#CCCCON=C1C[C@@H](O)[C@@H](O)[C@@H]2[C@@H]3C(=O)N(C[C@@H]4CCCO4)C(=O)[C@@H]3CC[C@H]12 | 0.541 | 1.11 (inactive) | -0.0662 | -0.115 | 0.239 | 0.335 | 0.142 | 0.63 | 0.249 | 0.732 | 0.185 | 0.508 | 0.235 | 0.509 | 0.669 | 0.103 | -0.544 | 0.388 | 0.0691 | 0.451 (inactive)
8 | O=C1C[C@@H](O)[C@@H](O)[C@@H]2[C@@H]3C(=O)N(Cc4ccccc4)C(=O)[C@@H]3CC[C@H]12 | -0.0028 | -0.082 (inactive) | 0.111 | -0.107 | 0.213 | -0.0842 | 0.23 | 0.184 | 0.415 | 0.941 | 0.0747 | 0.467 | 0.141 | 0.872 | 0.967 | 0.347 | -0.579 | 0.329 | 0.565 | 0.675 (inactive)
9 | O=C1[C@H]2[C@H]3[C@H](O)[C@H](O)CC(=NO[C@@H]4O[C@H](CO)[C@@H](O)[C@H](O)[C@H]4O)[C@@H]3CC[C@H]2C(=O)N1C[C@@H]1CCCO1 | 0.587 | -0.258 (inactive) | -0.243 | -0.131 | 0.212 | 0.146 | -0.136 | 1.1 | 0.183 | 0.51 | 0.142 | 1.15 | 0.142 | 0.907 | 0.396 | 0.4 | -1.08 | 0.649 | 0.326 | 0.954 (inactive)
10 | CC(C)=CCCC(C)=CCON=C1C[C@@H](O)[C@@H](O)[C@@H]2[C@@H]3C(=O)N(c4cccc(Oc5ccccc5)c4)C(=O)[C@@H]3CC[C@H]12 | 0.631 | 1.38 (inactive) | -0.0288 | -0.155 | 0.376 | 1.23 | 0.163 | 1.02 | 0.492 | 0.609 | 0.364 | 1.03 | 0.132 | 0.693 | 0.559 | 0.252 | -0.137 | 0.719 | 0.197 | 0.664 (inactive)
